Structures are written as SMILES. Active and inactive are the calls of the source.

We go through six compounds from PubChem BioAssay.

Experiment [1] can be described thus: small molecules captured by biotinylated probe aFSTL3 – biochemical, small-molecule microarray, fluorescence 635/667, stem cell growth factor project, primary screen (AID 1064).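 Also: measures binding of the biotinylated anti-FSTL3 antibody to printed compounds.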 The note with it: higher = more signal.
Experiment [2] can be described thus: binders from COS7 lysate, DM2A8 probe, primary screen, torsin A project, cell lysate, small-molecule microarray, fluorescence 635/667 (AID 1065). The note with it: higher = more signal, COS7 lysate expressing mutant human TOR1A.
Experiment [3] can be described thus: small molecules captured by biotinylated probe aFGF2 – biochemical, small-molecule microarray, fluorescence 635/667, stem cell growth factor project, primary screen (AID 1067).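 Also: measures binding of biotinylated aFGF2 protein to printed compounds on slides; z-score merges feature fluorescence and signal-to-noise across triplicate slides.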 Conditions: higher = more signal.
Experiment [4] can be described thus: small molecules captured by biotinylated probe aFGF10 – biochemical, small-molecule microarray, fluorescence 635/667, stem cell growth factor project, primary screen (AID 1071).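 Also: score merges 667 nm spot intensity and signal to noise from triplicate slides.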 Conditions: higher = more signal.
In experiment [5] the target is Neurogenic locus notch homolog protein 2 (Homo sapiens) (UniProt Q04721). In words: small molecules binding Notch2 protein – biochemical, small-molecule microarray, 635 nm fluorescence, stem cell growth factors, primary screen (AID 1073). Conditions: higher = more signal.
Chain of Neurogenic locus notch homolog protein 2 (Homo sapiens) (Q04721 whole entry, looked up, canonical isoform): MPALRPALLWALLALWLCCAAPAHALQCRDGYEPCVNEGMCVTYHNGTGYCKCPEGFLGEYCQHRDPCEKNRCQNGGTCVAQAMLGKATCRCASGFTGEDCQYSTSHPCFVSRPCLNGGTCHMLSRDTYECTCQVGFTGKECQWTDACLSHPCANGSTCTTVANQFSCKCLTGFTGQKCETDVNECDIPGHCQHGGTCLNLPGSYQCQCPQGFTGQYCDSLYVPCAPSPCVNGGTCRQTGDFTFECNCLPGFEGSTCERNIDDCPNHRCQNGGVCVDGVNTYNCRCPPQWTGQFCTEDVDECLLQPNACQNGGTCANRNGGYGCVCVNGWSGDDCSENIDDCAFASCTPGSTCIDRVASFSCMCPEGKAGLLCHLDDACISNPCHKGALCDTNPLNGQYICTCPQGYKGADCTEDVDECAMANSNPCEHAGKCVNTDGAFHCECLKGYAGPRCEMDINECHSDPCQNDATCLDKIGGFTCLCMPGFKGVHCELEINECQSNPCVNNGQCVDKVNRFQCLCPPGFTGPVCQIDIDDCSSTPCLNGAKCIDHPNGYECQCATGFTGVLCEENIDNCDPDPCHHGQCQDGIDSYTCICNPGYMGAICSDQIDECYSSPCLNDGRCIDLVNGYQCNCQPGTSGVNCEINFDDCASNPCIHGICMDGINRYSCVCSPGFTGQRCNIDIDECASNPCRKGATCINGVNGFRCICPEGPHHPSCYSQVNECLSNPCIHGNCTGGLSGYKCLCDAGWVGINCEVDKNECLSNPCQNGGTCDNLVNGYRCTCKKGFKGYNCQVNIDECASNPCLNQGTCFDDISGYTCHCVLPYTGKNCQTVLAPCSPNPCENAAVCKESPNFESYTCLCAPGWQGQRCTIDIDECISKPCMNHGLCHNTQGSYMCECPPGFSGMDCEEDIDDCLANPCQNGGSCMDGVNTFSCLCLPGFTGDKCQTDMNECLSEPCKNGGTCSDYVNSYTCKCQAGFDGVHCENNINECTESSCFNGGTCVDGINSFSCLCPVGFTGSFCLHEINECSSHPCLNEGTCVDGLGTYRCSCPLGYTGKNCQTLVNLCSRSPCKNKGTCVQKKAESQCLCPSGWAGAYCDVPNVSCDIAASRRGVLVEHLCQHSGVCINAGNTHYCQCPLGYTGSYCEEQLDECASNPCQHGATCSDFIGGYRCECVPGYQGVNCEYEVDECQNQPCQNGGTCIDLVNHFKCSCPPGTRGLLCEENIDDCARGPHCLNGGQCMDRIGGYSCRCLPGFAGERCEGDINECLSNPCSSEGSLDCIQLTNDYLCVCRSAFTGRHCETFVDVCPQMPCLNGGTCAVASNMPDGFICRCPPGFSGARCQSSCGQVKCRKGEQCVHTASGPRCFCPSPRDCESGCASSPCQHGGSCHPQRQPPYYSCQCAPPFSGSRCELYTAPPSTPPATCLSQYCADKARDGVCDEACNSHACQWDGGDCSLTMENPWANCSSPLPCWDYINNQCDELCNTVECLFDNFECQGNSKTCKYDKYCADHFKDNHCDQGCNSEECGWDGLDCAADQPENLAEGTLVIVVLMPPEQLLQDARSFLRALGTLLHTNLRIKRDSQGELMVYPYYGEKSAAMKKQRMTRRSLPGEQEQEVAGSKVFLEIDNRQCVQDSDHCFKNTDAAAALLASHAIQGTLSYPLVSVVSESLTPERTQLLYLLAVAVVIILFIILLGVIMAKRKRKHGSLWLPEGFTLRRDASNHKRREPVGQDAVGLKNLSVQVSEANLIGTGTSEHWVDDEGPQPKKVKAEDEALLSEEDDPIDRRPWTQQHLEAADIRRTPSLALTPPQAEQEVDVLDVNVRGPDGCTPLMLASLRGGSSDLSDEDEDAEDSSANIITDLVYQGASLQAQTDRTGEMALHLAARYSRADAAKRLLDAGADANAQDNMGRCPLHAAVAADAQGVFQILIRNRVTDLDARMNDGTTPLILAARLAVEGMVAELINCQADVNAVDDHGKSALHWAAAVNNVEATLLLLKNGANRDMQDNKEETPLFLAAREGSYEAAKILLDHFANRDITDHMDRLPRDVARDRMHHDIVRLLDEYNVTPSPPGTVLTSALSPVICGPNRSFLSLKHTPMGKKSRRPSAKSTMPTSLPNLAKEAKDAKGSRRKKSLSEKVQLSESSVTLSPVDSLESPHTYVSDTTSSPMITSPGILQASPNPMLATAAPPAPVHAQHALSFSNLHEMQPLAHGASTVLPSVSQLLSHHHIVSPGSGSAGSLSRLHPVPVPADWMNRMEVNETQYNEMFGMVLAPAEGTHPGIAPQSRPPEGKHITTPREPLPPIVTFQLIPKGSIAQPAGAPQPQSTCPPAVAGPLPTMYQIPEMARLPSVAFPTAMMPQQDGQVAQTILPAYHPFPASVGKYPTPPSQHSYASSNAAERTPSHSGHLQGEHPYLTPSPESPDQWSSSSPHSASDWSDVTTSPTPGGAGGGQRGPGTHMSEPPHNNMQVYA
For experiment [6], the target named is Pro-neuregulin-1, membrane-bound isoform (Homo sapiens) (UniProt Q02297). In words: small molecules binding neuregulin-1 protein – biochemical, small-molecule microarray, fluorescence 635/667, psychiatric disease protein project, primary screen (AID 1075).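 Also: score combines 667 nm spot fluorescence with signal to noise.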 Conditions: NRG1 binding, 635 nm fluorescence, higher = more signal.
Experiment [7] has as its system Neuregulin-1 EGF-like domain. In words: small molecules binding NRG1 EGF domain – biochemical, small-molecule microarray, 635 nm fluorescence, primary screen (AID 1081).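 Also: binding of the protein to compounds printed on small-molecule microarray slides.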 The note with it: higher = more signal.
A short description of experiment [8]: FRG1 expression reporter modulators in myotubes – cell-based, C2C12 myotubes, firefly/Renilla luciferase, luminescence, FRG1 inhibition for FSHD, primary screen (AID 1084). Conditions: FRG1 promoter luciferase, higher = more signal, called active from +8 up or from −8 down.
The nature of experiment [9]: small molecules captured by biotinylated probe aFST – biochemical, small-molecule microarray, fluorescence 635/667, stem cell growth factor project, primary screen (AID 1086).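 Also: score merges 667 nm fluorescence with signal-to-noise of each printed compound spot.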 Conditions: higher = more signal.
The nature of experiment [10]: binders of probe aHhip on microarray, primary screen, stem cell growth factor project, biochemical, small-molecule microarray, fluorescence 635/667 (AID 1087).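 Also: score merges spot fluorescence at 667nm with spot signal to noise ratio.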 The note with it: higher = more signal.
Experiment [11] relates to PRMT1 (protein arginine N-methyltransferase 1). In words: small molecules binding arginine methyltransferase PRMT1 – biochemical, small-molecule microarray, 635 nm fluorescence, primary screen (AID 1088).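 Also: binding of Prmt1 protein to compounds spotted on small-molecule microarray slides.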 The note with it: higher = more signal.
Experiment [12] is described as follows: growth effects on S. cerevisiae YJM789 – YJM789 clinical isolate, OD600, 24 h, basal, primary screen (AID 1089).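 Also: growth of clinical yeast isolate S. cerevisiae YJM 789 seeded 1000 cells per well; test concentration not given here.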 The note with it: higher = more signal, called active from +8 up or from −8 down.
Experiment [13] is described as follows: S. pombe growth modifiers, basal conditions – strain 972, OD600, 24 h, no modulator, primary screen (AID 1090).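 Also: basal condition with compound alone and no growth modifier present; test concentration not given here.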 Conditions: S. pombe 972 growth, higher = more signal, called active from +8 up or from −8 down.
The nature of experiment [14]: budding yeast growth modifiers under rapamycin – strain BY4716, OD600, 96 h, primary screen (AID 1091). Also: test concentration not given here. The note with it: S. cerevisiae BY4716 + rapamycin, higher = more signal, called active from +8 up or from −8 down.
The target in experiment [15] is Torsin-1A-interacting protein 2 (Homo sapiens) (UniProt Q8NFQ8). In words: small molecules binding lysate-expressed LULL1 – cell lysate, human LULL1 lysate, 635/667 nm fluorescence, primary screen (AID 1092).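 Also: probe is lysate of COS7 cells overexpressing human LULL1; score merges per-feature 667 nm fluorescence with signal-to-noise.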 Conditions: small-molecule microarray, hLULL1 lysate binding, 635 nm fluorescence; higher = more signal.
The nature of experiment [16]: optical density change of DRC41 E. coli – strain DRC41, OD650, 24 h, E. coli filamentation project, primary screen (AID 1093).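 Also: MC1000 strain lacking acrAB efflux and sulA so SOS filamentation is blocked; test concentration not given here.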 Conditions: E. coli DRC41 growth, higher = more signal, called active from +8 up or from −8 down.
Experiment [17] in a line: probe aLefty2 binding to arrayed compounds – biochemical, biotinylated probe, 635/667 nm fluorescence, primary screen (AID 1094).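 Also: score merges spot fluorescence near 667 nm with spot signal-to-noise ratio.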 Conditions: small-molecule microarray, higher = more signal.
Experiment [18] concerns Noggin (protein binding on small-molecule microarray). In words: small molecules binding Noggin protein – biochemical, 635/667 nm fluorescence, primary screen (AID 1095).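 Also: score merges 667 nm feature fluorescence with signal to noise over triplicate slides.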 Conditions: 635 nm fluorescence, higher = more signal.
In experiment [19] the target is Neurogenic locus notch homolog protein 3 (Homo sapiens) (UniProt Q9UM47). In words: small molecules binding NOTCH3 protein – biochemical, 635/667 nm fluorescence, primary screen (AID 1096). Conditions: small-molecule microarray, 635 nm fluorescence, higher = more signal.
Chain of Neurogenic locus notch homolog protein 3 (Homo sapiens) (Q9UM47 whole entry, looked up): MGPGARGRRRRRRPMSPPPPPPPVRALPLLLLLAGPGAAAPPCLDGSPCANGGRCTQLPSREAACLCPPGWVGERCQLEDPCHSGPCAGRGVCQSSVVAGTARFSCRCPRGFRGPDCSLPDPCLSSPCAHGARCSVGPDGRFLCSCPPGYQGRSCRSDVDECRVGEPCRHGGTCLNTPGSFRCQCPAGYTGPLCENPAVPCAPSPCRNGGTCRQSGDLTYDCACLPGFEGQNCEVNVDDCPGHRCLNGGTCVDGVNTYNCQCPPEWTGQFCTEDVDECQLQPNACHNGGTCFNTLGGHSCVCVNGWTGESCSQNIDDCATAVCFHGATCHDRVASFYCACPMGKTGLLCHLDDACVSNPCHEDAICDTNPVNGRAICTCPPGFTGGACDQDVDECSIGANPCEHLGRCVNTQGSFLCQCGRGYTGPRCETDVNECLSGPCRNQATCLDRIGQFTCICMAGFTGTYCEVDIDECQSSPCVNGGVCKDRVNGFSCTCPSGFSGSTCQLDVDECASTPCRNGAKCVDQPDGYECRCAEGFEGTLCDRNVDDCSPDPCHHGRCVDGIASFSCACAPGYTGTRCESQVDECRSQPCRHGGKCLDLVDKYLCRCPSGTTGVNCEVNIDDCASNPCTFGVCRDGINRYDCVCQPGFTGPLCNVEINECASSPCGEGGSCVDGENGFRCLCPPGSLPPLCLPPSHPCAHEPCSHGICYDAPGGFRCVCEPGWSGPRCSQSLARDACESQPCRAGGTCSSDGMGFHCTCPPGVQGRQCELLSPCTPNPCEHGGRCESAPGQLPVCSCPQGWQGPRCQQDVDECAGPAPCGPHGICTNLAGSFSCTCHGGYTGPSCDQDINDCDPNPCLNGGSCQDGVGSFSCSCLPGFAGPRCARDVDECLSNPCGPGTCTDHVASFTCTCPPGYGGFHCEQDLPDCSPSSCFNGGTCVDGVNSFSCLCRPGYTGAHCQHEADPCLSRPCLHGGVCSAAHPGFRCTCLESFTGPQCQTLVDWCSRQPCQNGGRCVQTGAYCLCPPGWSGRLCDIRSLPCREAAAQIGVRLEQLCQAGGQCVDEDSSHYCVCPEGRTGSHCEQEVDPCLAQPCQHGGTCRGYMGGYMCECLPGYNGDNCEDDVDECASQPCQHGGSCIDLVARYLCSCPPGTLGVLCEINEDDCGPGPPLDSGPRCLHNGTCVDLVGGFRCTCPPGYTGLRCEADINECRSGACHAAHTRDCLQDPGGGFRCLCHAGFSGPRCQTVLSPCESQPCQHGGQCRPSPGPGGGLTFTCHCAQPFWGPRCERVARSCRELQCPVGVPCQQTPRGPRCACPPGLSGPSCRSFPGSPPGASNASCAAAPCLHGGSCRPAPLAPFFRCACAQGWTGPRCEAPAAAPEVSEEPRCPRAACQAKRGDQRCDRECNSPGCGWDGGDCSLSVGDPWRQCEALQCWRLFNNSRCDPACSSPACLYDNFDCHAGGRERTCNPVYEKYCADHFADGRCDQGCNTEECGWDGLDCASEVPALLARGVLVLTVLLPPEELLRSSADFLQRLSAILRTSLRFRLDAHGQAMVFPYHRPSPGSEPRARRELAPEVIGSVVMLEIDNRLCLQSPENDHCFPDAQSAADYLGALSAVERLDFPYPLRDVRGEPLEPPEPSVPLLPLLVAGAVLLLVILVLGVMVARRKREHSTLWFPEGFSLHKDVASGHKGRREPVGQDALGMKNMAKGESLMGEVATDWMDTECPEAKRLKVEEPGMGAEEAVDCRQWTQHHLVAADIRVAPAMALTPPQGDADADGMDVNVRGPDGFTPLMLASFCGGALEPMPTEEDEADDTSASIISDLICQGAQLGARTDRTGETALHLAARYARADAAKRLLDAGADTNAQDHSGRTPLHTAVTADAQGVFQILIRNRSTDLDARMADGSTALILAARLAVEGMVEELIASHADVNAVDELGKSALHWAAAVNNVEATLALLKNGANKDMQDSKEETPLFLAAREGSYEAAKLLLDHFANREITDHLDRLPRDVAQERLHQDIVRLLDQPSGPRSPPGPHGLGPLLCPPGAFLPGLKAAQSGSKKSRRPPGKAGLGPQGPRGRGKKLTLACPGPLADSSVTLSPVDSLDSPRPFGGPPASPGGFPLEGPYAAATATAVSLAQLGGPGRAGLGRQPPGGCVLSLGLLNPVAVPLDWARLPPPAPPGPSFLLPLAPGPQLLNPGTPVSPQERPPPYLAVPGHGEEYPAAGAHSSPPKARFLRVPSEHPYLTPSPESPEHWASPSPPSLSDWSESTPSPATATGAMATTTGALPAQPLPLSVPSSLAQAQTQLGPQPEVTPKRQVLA
Experiment [20] can be described thus: probe aEGFR binding to arrayed compounds – biochemical, biotinylated probe, 635/667 nm fluorescence, primary screen (AID 1097).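 Also: probe is a biotinylated anti-EGFR antibody binding compounds printed on slides; score combines fluorescence near 667 nm and signal to noise of each spot.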 The note with it: small-molecule microarray, higher = more signal.

For the compound `C#CCN(CC1=CCCCC1)[C@H](c1ccccc1Br)[C@@H](O)Cc1ccccc1`, the composite z-score is 0.727 in experiment [1]; 0.518 in [2]; -0.176 in experiment [3]; -0.123 in [4]; -0.978 in experiment [5]; 0.251 in [6]. Further, the composite z-score is 0.928 in experiment [7]; -0.967 in experiment [9]; -0.166 in [10]; 0.249 in experiment [11]; 1.04 in [15]; -0.0724 in experiment [17]. Besides, the figures for the composite z-score in experiment [18], in experiment [19] and in experiment [20] were -0.51, -0.721 and -0.356, respectively. The z-score in experiment [8] is -2.16 (inactive); in [12] it was 0.119 (inactive); in experiment [13], -4.79 (inactive); in experiment [14], -0.655 (inactive); in experiment [16] it was 1.79 (inactive).
With `COc1ccc(C(O)C2C=CC3C(=O)N(C)C(=O)C3N2N2CCCCC2)c2ccccc12` (stereo not given), the composite z-score in experiment [1] is -0.226; in [2], 0.0595; in [3], 0.192; in experiment [4], 0.988; in experiment [5], 1.65; in experiment [6] it was 1.27. The composite z-score in experiment [7] came to 1.07; in experiment [9], 0.858; in [10] it was 0.176; in [11] it was 1.42; in experiment [15] it was 3.01; in experiment [17] it was 0.168. The results for the composite z-score in experiment [18], in experiment [19] and in [20] were 0.303, 1.11 and 0.095, respectively. Moreover, the z-score in experiment [8] is -0.292 (inactive); in experiment [12], -0.079 (inactive); in [13], 1.16 (inactive); in [14] it was 0.631 (inactive); in [16] it was -1.22 (inactive).
`C=CCNC(=O)[C@H]1[C@@H]2C(=O)O[C@@H](c3ccccc3)[C@@H](c3ccccc3)N2[C@@H](c2ccc(O)cc2)[C@]12C(=O)N(C(=O)OCCOC)c1ccc(C#CCNC(N)=O)cc12`: the composite z-score was -0.14 in experiment [1]; -0.019 in experiment [2]; -0.0996 in experiment [3]; 0.379 in experiment [4]; 0.729 in [5]; 0.0037 in experiment [6]. Also, the composite z-score in [7] turned out to be 0.879; in [9], 0.007; in experiment [10] it was 0.0722; in experiment [11] it was 1.42; in experiment [15], 0.922; in [17], 0.136. Also, the figures for the composite z-score in [18], in experiment [19] and in experiment [20] were 0.79, 0.924 and 0.0821, respectively. Further, the z-score is -0.226 (inactive) in experiment [8]; 0.905 (inactive) in [12]; 0.311 (inactive) in [13]; 1.63 (inactive) in experiment [14]; -0.781 (inactive) in experiment [16].
Consider `COC(=O)[C@@]1(Cc2ccc(F)cc2)[C@H]2c3cc(C(=O)N4CCCC4)n(Cc4cc(C)n(C)n4)c3C[C@H]2CN1C(=O)c1ccccc1`, for which the composite z-score in [1] was 1.08; in experiment [2], 0.276; in experiment [3], 0.188; in [4] it was 0.741; in experiment [5] it was 1.63; in [6], 2.3. The composite z-score in [7] amounted to 1.19; in experiment [9] it was 0.939; in experiment [10], 0.28; in [11] it was 0.364; in experiment [15] it was 3.75; in experiment [17], 0.555. Further, the composite z-score was -0.678 in experiment [18], 0.769 in [19] and 0.209 in experiment [20]. The z-score in [8] is 0.23 (inactive); in experiment [12] it was -0.408 (inactive); in experiment [13] it was -0.292 (inactive); in experiment [14], 1.2 (inactive); in experiment [16], 0.234 (inactive).
Regarding `CCOC(=O)C[C@H]1[C@H](OC(=O)c2cc3ccccc3oc2=O)[C@@H](NC(=O)C2CCCCC2)c2cc(OCCCO)ccc2N1C(=O)c1ccccc1`, the composite z-score in experiment [1] is -0.565; in [2], 0.0071; in experiment [3] it was -0.121; in experiment [4] it was 0.642; in experiment [5], 1.29; in [6] it was 0.0246. For the same compound, the composite z-score in experiment [7] is 0.863; in [9], 0.564; in [10], -0.0618; in [11], 0.633; in experiment [15], 1.45; in [17], -0.0668. The composite z-score in experiment [18] is 0.844; in experiment [19], 0.615; in [20] it was 0.25. Besides, the z-score in experiment [8] was 0.0161 (inactive); in experiment [12], -0.415 (inactive); in experiment [13], -0.894 (inactive); in experiment [14] it was -0.0843 (inactive); in experiment [16], 2.03 (inactive).
For the compound `C=C(CCCC)C(=O)CC[C@H](OC(=O)c1cccnc1)c1ccccc1OCCO`, the composite z-score in experiment [1] is 0.453; in experiment [2], 0.657; in experiment [3] it was -0.0573; in experiment [4], 0.726; in experiment [5], -0.261; in experiment [6], -0.113. The composite z-score in [7] was 0.22; in [9], 0.0241; in experiment [10], 0.0505; in experiment [11], 0.449; in experiment [15], -0.0709; in experiment [17], -0.19. The composite z-score was 0.282 in experiment [18], 0.214 in [19] and -0.0656 in experiment [20]. Besides, the z-score in experiment [8] was 1.28 (inactive); in experiment [12], -2.23 (inactive); in experiment [13], -2.01 (inactive); in experiment [14] it was -1.34 (inactive); in [16], 0.576 (inactive).
